We go through 100 compounds from PubChem BioAssay AID686979 (National Center for Advancing Translational Sciences (NCATS), 2013).

Values joined by “and” are separate entries in the source; they are usually repeats but may differ in a detail not shown here. Equal values may be shown once. The campaign covered roughly 420,000 compounds. About 50,000 (12%) were called active. A call without a number means that no potency is given here. Roughly 26% stayed inconclusive and do not appear here. The call rests on the fitted dose curve; in most records, active means well fitted inhibition curve with a large enough effect; inconclusive means small, poorly fitted or top-dose-only effect; inactive means flat fitted curve, though single readings scatter. Only a selection was taken, and actives are over-represented in it overall. Where a SMILES comes first, the peptide text is derived from it. [ ]: non-standard residue; d: D form. ξ: configuration not given here. Ac5c = NC1(C(=O)O)CCCC1; ξS = NC(CO)C(=O)O
Potency means the concentration at half of the fitted maximal effect.

This assay can be described thus: qHTS for Inhibitors of human tyrosyl-DNA phosphodiesterase 1 (TDP1): qHTS in cells in presence of CPT. Further: nearly all actives have a fitted effect of over 55% in size. The following applies: chicken DT40 Tdp1-/-;hTDP1 cells + 20 nM CPT, ATP luminescence, 48 h; series mostly up to 46.2 µM. The essentials: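 Cell growth measured by CellTiter-Glo luminescence after a minimum 48 h, 37 C compound exposure with 20 nM CPT in Tdp1-knockout DT40 cells stably expressing hTDP1, seeded 400/well; qHTS titration format.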
A general note: Quantitative high-throughput screening tests each substance at several concentrations.
Take `COc1ccc(CCNC(=O)CN2CCC(n3nnc4cc(F)ccc43)CC2)cc1OC`: the Potency entry was “inactive”.
Turning to `Cc1ccc(NC(=S)N(Cc2ccco2)C(C)c2cccs2)cc1` (stereo not given), the Potency result was “inactive”.
Turning to `CC(C)(C)C(=O)NC1CC2CCCC(C1)N2C(=O)Nc1ccccc1F` (stereo not given), the Potency entry is “inactive”.
Consider `CCc1ccccc1NC(=O)CCOc1ccccc1`, for which the Potency entry was “inactive”.
Under `COc1ccc(CCNC(=O)COC(=O)c2cnc(Cl)c(Cl)c2)cc1` stands “inactive”.
The entry for `CCOC(=O)c1ccccc1NC(=O)CSc1nc2c(sc(=S)n2CC)c(=O)[nH]1` is “inactive”; for `CCCC12CN3CC(CCC)(CN(C1)C3c1c[nH]c3ccc(OC)cc13)C2=O` (stereo not given) it is 18.4 µM (active); for `Cc1cn(C)c(=O)n(C)c1=O` it is “inactive”.
Under `O=c1[nH][nH]c(=O)c2cc(N3CCCC3)ccc12` stands “inactive”; under `Cc1ccc(C)c(NC(=O)COC(=O)CSc2ccccc2)c1`, “inactive”.
Regarding `CN(Cc1ccc(F)cc1)C(=O)COc1ccc2ccccc2c1`, the Potency result is “inactive”.
On to `O=C(c1ccco1)N1CCN(CCOc2ccccc2)CC1`, for which the Potency result was “inactive”.
With `CC1(C)O[C@@H]2[C@H](O1)[C@@H](COS(=O)(=O)O)O[C@H]2n1ccc(=O)[nH]c1=O`, the Potency entry was “inactive”.
Consider `CC(=O)Nc1ccc(S(=O)(=O)NC(C)C(=O)OCC(=O)NC2CCCC2)cc1` (stereo not given), for which the Potency entry is “inactive”.
Under `COc1ccc(-c2noc(CSc3nnc(-c4ccccc4)n3-c3ccc(F)cc3)n2)c(OC)c1` stands 11.6 µM (active).
Under `CCOCCCNC(=O)C(NC(=O)CNC(=O)c1ccccc1)c1ccc(C)cc1` (stereo not given) stands “inactive”; under `O=C(NCCc1ccccc1)c1ccc(OCCOc2ccccc2)cc1`, “inactive”.
In the case of `CC(C)NS(=O)(=O)c1ccc(CCC(=O)N2CCOCC2)cc1`, the Potency result is “inactive”.
The entry for `Cc1ccc(/C=N/NC(=O)CNC(=O)COc2ccccc2)o1` is “inactive”; for `O=C(Nc1ccc2c(c1)OCO2)c1cc(-c2cccc(Cl)c2)on1` it is “inactive”.
Under `CCNC(=S)NCC` stands “inactive”; under `Cc1ccccc1OCC(=O)Nc1nc(C)c(C(=O)N(C)C)s1`, “inactive”.
On to `COc1cc(C(=O)NCc2nnc(SCC(=O)c3ccc(Cl)cc3)o2)cc(OC)c1OC`, for which the Potency entry is “inactive”.
Under `CN(C)C(CNC(=O)c1cccc(S(=O)(=O)Nc2ccc(Br)cc2)c1)c1ccco1` (stereo not given) stands “inactive”; under `O=c1c2ccccc2nnn1CSc1nnnn1-c1ccccc1`, “inactive”; under `O=C1CSC(=S)N1c1ccc(Cl)c(Cl)c1`, “inactive”.
For the compound `O=C1CCC[C@@H]2CC(N3CCCCC3)C[C@@H]3CCN1[C@H]23` (stereo not given in full), the Potency entry was “inactive”.
Take `COc1ccccc1NS(=O)(=O)c1ccc(C)c(C(=O)NCC(c2ccco2)N(C)C)c1` (stereo not given): the Potency entry was “inactive”.
Under `CCc1ccc(NC(=O)CSc2nc3c([nH]c4ccccc43)c(=O)n2-c2cccc(OC)c2)cc1` stands “inactive”; under `CN(C(=O)CSc1nnc(-c2ccc(C(C)(C)C)cc2)n1C)C1CCS(=O)(=O)C1` (stereo not given), “inactive”.
The entry for `O=C(O)c1cccc(NC(=O)c2cc(-c3cccc(Cl)c3)nc3ccccc23)c1` is “inactive”; for `CN(CC#CCC(c1ccccc1)c1ccccc1)C(C)(C)C` it is 12.6 µM (active).
`CCCn1c(NCc2ccc(N(CC)CC)cc2)nc2ccccc21`: the Potency was 25.9 µM (active).
For `CCc1cccc(CC)c1NC(=O)Cn1c(=O)c(-c2cc(C)ccc2NC(C)=O)nc2ccccc21`, the Potency entry was “inactive”.
Under `COc1cc(-c2noc(C3CCCN(S(=O)(=O)c4cccc(Cl)c4)C3)n2)cc(OC)c1OC` (stereo not given) stands 12.6 µM (active).
For the compound `CSc1ccc(CCNC(=O)CS(=O)(=O)Cc2nc(-c3ccccc3F)oc2C)cc1`, the Potency result was “inactive”.
Under `CC(=O)NC(=S)Nc1ccc(NC(=O)c2cccnc2)cc1` stands “inactive”; under `Cc1nc2ccccc2n1CC(O)c1ccccc1` (stereo not given), “inactive”; under `O=C(c1ccncc1)N1CCN(S(=O)(=O)c2cccc([N+](=O)[O-])c2)CC1`, “inactive”.
As to `CC1CCN(C(=O)Cn2nnnc2CN2CCOCC2)CC1`, the Potency result is “inactive”.
Under `Cc1ccc(C(=O)NCC(=O)NC2CC2)cc1` stands “inactive”.
Under `COC(=O)C1=C(C)N(Cc2ccccc2)C(=NCCCOC(C)C)N[C@H]1c1ccccc1` stands 6.51 µM (active); under `CC(C)Nc1nnc(SCC(=O)c2c[nH]c3ccccc23)s1`, “inactive”; under `O=C(Nc1ccccc1)C1CC(=O)n2c(nc3ccccc32)N1` (stereo not given), “inactive”.
The entry for `COc1cc(-c2nc(S(=O)(=O)c3ccc(Cl)cc3)c(N(C)C)o2)cc(OC)c1OC` is “inactive”; for `NC(=S)N/N=C/c1coc2cc(Cl)ccc2c1=O` it is “inactive”; for `COc1ccc(CCNC(=O)COC(=O)Cc2cccc(F)c2)cc1` it is “inactive”.
On to `O=C(CNC(=O)c1cc(S(=O)(=O)N2CCOCC2)ccc1N1CCCC1)Nc1ccc(F)c(F)c1`, for which the Potency result was “inactive”.
Consider `O=C(NCCc1c[nH]c2ccccc12)c1cccc(Br)c1`, for which the Potency entry is “inactive”.
Regarding `O=C(NCc1ccc2c(c1)OCO2)c1ccc2c(c1)C(=O)N(CC1CCCO1)C2=O` (stereo not given), the Potency result is “inactive”.
Under `CC(=O)Nc1ccccc1OC(C)C(=O)N1CCC(C)CC1` (stereo not given) stands “inactive”; under `COc1ccccc1-c1cc(C(F)(F)F)nc(S(=O)(=O)CCCC(=O)Nc2cc(C)ccc2O)n1`, “inactive”; under `Cc1ccc(NC2CCCN(C(=O)CCC3(C)CC3)C2)cc1C` (stereo not given), “inactive”.
In the case of `COc1ccccc1-c1nn(Cc2ccccc2)cc1C(=O)N1CCN(c2ncccn2)CC1`, the Potency was 25.9 µM (active).
The entry for `COc1ccc(O)c(/C=N/N=C/c2cccc([N+](=O)[O-])c2)c1` is “inactive”; for `CC(=O)c1c(C)oc2ccc(NS(=O)(=O)c3ccc(C(=O)O)cc3)cc12` it is “inactive”; for `CN(CCC#N)c1ccc(C=O)cc1` it is “inactive”.
Under `OCC(O)C1OCOC(C(O)CO)C1O` (stereo not given) stands “inactive”; under `NC(=O)N1CCc2ccccc21`, “inactive”; under `COc1ccc(S(=O)(=O)NCCc2cc3ccc(C)c(C)c3[nH]c2=O)cc1`, 14.6 µM (active) and 18.4 µM (active).
Regarding `CC1CCCC(C)N1C(=O)COC(=O)COc1ccccc1C#N` (stereo not given), the Potency result was “inactive”.
Consider `Cc1cc2ccccn2c1C(=O)c1cccc(F)c1`, for which the Potency result is “inactive”.
Regarding `COc1cccc(CNS(=O)(=O)c2ccc3c(c2)CC(C)N3C(=O)C2CCC2)c1` (stereo not given), the Potency was 5.8 µM (active) and 7.31 µM (active).
Regarding `Cc1nn(C)cc1C(=O)c1ccccc1`, the Potency entry is “inactive”.
The entry for `CCOc1ccc2ccccc2c1/C=N/NC(=O)c1c(C)cc(C)[nH]c1=O` is “inactive”.
The entry for `CCOc1ccccc1N(CC)C(=O)Nc1cn(C)c(=O)c2ccccc12` is “inactive”; for `COc1ccc(C2c3c(C)nn(-c4ccccc4)c3NC(=O)N2c2ccccc2)cc1` (stereo not given) it is “inactive”.
For the compound `Brc1cccc(-c2nnn3c2nc(NC2CCCCC2)c2ccccc23)c1`, the Potency result was “inactive”.
In the case of `CCOc1ccc(NC(=O)CCC(=O)N2CC(C)Oc3ccc(C)cc32)cc1` (stereo not given), the Potency is 25.9 µM (active).
`COc1ccc(C(C)C)cc1-c1ccc2nncn2c1`: the Potency entry is “inactive”.
With `COc1cc(NC(=O)COC(=O)c2ccc([N+](=O)[O-])s2)cc(OC)c1OC`, the Potency result was “inactive”.
Under `CCn1cc(/C=C(\NC(=O)c2cc(OC)c(OC)c(OC)c2)C(=O)N2CCN(C)CC2)c2ccccc21` stands “inactive”.
Under `COc1ccc(C2c3c(oc4ccccc4c3=O)C(=O)N2Cc2ccc3c(c2)OCO3)cc1` (stereo not given) stands “inactive”; under `Cc1cc(NS(=O)(=O)c2ccc(NC(=O)c3cccnc3)cc2)nc(C)n1`, “inactive”; under `Cn1c(=O)[nH]c(=O)c2c1nc(NCCc1ccccc1)n2Cc1ccc(F)cc1`, 23.1 µM (active).
The entry for `Oc1ccccc1/C=N/n1c(-c2cccs2)n[nH]c1=S` is “inactive”.
As to `CCOc1ccc(-n2c(O)c(/C=N/Nc3nnc(C)c(=O)[nH]3)c3ccccc3c2=O)cc1`, the Potency was 0.651 µM (active).
Under `CCOC(=O)C(CO)NC(=O)C1(NC(C)=O)CCCC1` (stereo not given) (Ac-[Ac5c]-[ξS]-OEt) stands “inactive”; under `COc1ccc(CCNC(=O)COC(=O)c2ccc[nH]c2=O)cc1`, “inactive”; under `O=C(Nc1ccc(OC(F)(F)F)cc1)c1cc2c(=O)n3ccccc3nc2s1`, “inactive”.
Under `CC(C)(c1ccccc1)c1ccc(OCCN)cc1` stands 18.4 µM (active); under `CC(=O)N(CN1C(=O)C2C3C=CC(C3)C2C1=O)c1cccc(Cl)c1` (stereo not given), “inactive”; under `Cc1ccc(-n2c(SCC(=O)Nc3ncc(Cl)cc3Cl)nc3ccccc32)cc1`, 14.6 µM (active).
The figure for `COC(=O)[C@@]1(Sc2ccc(C)cc2)CC(=O)N(c2cccc(SC)c2)[C@@H]1c1ccccc1` is 18.4 µM (active).
On to `Cc1ccccc1NC(=O)c1ccccc1NS(=O)(=O)c1cccc2cccnc12`, for which the Potency result was “inactive”.
Under `O=C(C[n+]1cc(Br)cc2ccccc21)c1ccc(F)cc1` stands 14.1 µM (active); under `CC(=O)Nc1cccc(-c2cc3nc(NCc4cccnc4)n(C)c(=O)c3s2)c1`, “inactive”.
Under `CC(NC(=O)C(=O)N/N=C/c1ccc(Cl)cc1)c1ccccc1` (stereo not given) stands “inactive”.
Under `O=C(Nc1nnc(SCc2ccc(Cl)cc2Cl)s1)C1COc2ccccc2O1` (stereo not given) stands “inactive”.
Consider `COC(=O)c1ccc(N2CCOCC2)c(NC(=O)c2ccc3c(c2)OCCO3)c1`, for which the Potency entry is “inactive”.
The entry for `O=C1NN(c2ccccc2)C(=O)/C1=C/c1ccc(-c2cccc(C(=O)O)c2)o1` is “inactive”; for `O=C(O)C#Cc1cccc2ccccc12` it is “inactive”.
With `Cc1sc2ncnc(N3CCC(C(=O)Nc4nc5ccc(Cl)cc5s4)CC3)c2c1C`, the Potency is 8.2 µM (active).
Under `O=C1c2ccccc2C(=O)N1c1cccc2ccccc12` stands “inactive”; under `Cc1ccc(C(=O)Nc2ccn(C)n2)cc1`, “inactive”; under `CCCCc1nn2c(=O)cc(COC(=O)c3cccc(NC(=O)COc4ccccc4)c3)nc2s1`, “inactive”.
Regarding `COc1ccc(CCOC2OC(CO)C(OC(=O)/C=C/c3ccc(O)c(OC)c3)C(O[C@H]3O[C@@H](C)[C@H](O)[C@@H](O)[C@H]3O)C2O)cc1O` (stereo not given in full), the Potency result was “inactive”.
For the compound `CC(=O)Nc1ccc(NC(=O)[C@@H](NC(=O)c2cccc(C)c2)C(C)C)cc1`, the Potency entry was “inactive”.
Turning to `CCC(=O)NCc1cc(-c2nn(C)c(=O)c3ccccc23)ccc1OC`, the Potency entry is “inactive”.
The figure for `COc1ccc(-c2nc3nc(C)cc(C)n3c2Nc2c(C)cccc2C)cc1` is 16.4 µM (active).
